D2 ag-1 = D2 dopamine receptor (human) agonism; P14416; HEK293 T-REx D2 cells, calcium flux agonist mode; activation, % at 2 µM; hit rate 0.53% among 340,000;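 active = activation over 3 SD above normal in the single-dose calcium agonist read, cut at about 30% in these data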; also: 0% is about no effect
Target sequence (P14416 whole entry, looked up): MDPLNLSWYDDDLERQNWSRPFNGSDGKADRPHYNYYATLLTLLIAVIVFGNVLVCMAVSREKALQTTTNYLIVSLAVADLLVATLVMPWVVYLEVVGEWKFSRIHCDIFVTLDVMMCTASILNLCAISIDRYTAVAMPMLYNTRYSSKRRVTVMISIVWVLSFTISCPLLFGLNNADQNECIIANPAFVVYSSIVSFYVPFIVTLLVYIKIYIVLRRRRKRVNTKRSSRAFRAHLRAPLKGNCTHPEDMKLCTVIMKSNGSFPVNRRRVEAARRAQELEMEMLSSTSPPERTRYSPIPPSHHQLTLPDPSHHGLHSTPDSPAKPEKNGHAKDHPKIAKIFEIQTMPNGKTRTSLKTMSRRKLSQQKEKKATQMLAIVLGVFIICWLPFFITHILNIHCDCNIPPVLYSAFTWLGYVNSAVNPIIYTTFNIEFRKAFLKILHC
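HEK293 Trex D2 cells, tetracycline-induced, o/n 30 C 5% CO2; no-wash Ca dye, RT 30–90 min; 10-cycle baseline, 23 nl cpd added, kinetic Ca read 180 s; agonist hits = positive Ca response.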
D2 PAM-1 = D2 dopamine receptor (human) potentiation; P14416; HEK293 T-REx D2, calcium flux, EC20 dopamine potentiation; potentiation, % at 10 µM; hit rate 0.34% among 340,000; AID 485347;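 active = potentiation over 3 SD above the plate norm, cut at about 30% in these data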; also: 0% is about no effect
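Tetracycline-induced Hek293 Trex D2 cells, force-coupled to calcium, loaded with no-wash calcium dye. Compound added with 180 s kinetic read for agonism, then EC20 dopamine and a further 180 s read for potentiation.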
D2 antagonist = antagonizes the human D2 dopamine receptor | inhibition, % at 10 µM | hit rate 2% among 340,000 | AID 485344 | HEK293 TREx D2 cells, calcium flux, dopamine EC80 | P14416; in the data active = inhibition above about 30%; inactive = below that, where a call was filed; also: 0% is about no effect
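In this primary screen, negative modulation is detected by tracking calcium flux after an EC80 dopamine challenge in inducible HEK293 T-REx D2 cells preexposed to test compound for 180 s.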
D2 PAM-2 = potentiates the human D2 dopamine receptor allosterically. P14416. DiscoveRx D2 beta-arrestin cells, luminescence, 90 min; 100% = 57 uM dopamine signal. hit rate 0.23% among 360,000. potentiation, % (no concentration beside the values); in the data active = potentiation above about 50%; inconclusive = mostly about 30% to 49%
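PathHunter D2 cells, attached overnight at 37 deg C, received compound in DMSO plus dopamine at EC20 (50 nM final) for 90 min at 37 deg C. Beta-arrestin recruitment was read as luminescence after 1 h with detection reagent at ambient temperature.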
D2 ag-2 = activates the human D2 dopamine receptor; P14416; DiscoveRx PathHunter D2 beta-arrestin, luminescence, 90 min; 100% = 57 uM dopamine signal; activation, % (test concentration not listed); hit rate 0.084% among 360,000; in the data active = activation above about 40%; inconclusive = between about 15% and that limit
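Agonist mode: compounds alone added to overnight-plated D2 PathHunter cells for 90 min at 37 C, with 57 uM final dopamine (EC100) defining full response. Beta-arrestin recruitment detected by chemiluminescent reagent, read after 1 h at ambient temperature.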
An asterisk follows results filed as active; u = inconclusive; x = no result shown; ! = a repeat was not active. A selection: hits, their analogues and other compounds. The true share with any hit is near 2.4%.

SMILES | D2 ag-1 | D2 PAM-1 | D2 antagonist | D2 PAM-2 | D2 ag-2
O=C1CN=C(c2ccccc2)c2cc(Cl)ccc2N1 | x | x | x | -9.4 | -1.2
COc1ccc(NC(=O)CN2C(=O)CN=C(c3ccccc3)c3ccccc32)c(OC)c1 | 1.0 | -8.6 | x | x | x
COc1ccc(NC(=O)CN2C(=O)C(C)N=C(c3ccccc3F)c3cc(Cl)ccc32)c(OC)c1 (centres undefined) | -0.1 | 0.3 | x | x | x
Cc1ccccc1NC(=O)N1Cc2ccccc2-n2nncc2C1 | x | x | x | 1.6 | -11.0
CCn1cc(C(=O)NCc2ccccc2)c2ccccc21 | 0.8 | -32.1 | 5.3 | -19.6 | -6.2
Cc1ccccc1C1=NCC(=S)Nc2ccc(Cl)cc21 | -1.3 | -1.2 | 40.7* | -24.4 | -6.6
O=C(c1ccco1)c1cn(Cc2ccc(Cl)cc2)c2ccccc12 | -1.2 | -12.3 | 30.7* | -0.9 | -3.3
O=c1[nH]c2ccccc2n1C1CCN(C(CCc2ccccc2)c2nnnn2Cc2ccccc2)CC1 (centres undefined) | x | x | x | 51.9* | 12.6
CCOC(=O)c1c(N)n(CCCOC(=O)c2ccco2)c2nc3ccccc3nc12 | 2.2 | 8.9 | 13.7 | 86.3* | u
CN1/C(=C\C=C2C(=O)NC(=O)NC2=O)C(C)(C)c2ccccc21 | 49.7* | x | -14.2 | 1.3 | -3.7
Cc1ccccc1-c1nn2c(=O)cc(CN3CCN(C(=O)COc4ccccc4Cl)CC3)nc2s1 | -0.5 | -3.7 | x | x | x
CCNC(=O)NC(=O)C(C)OC(=O)c1c(C)nn(Cc2ccccc2)c1Cl (centres undefined) | -0.5 | 1.1 | 40.4* | -3.2 | 1.3
CC(=O)NCCc1c[nH]c2ccccc12 | 0.6 | -3.2 | 8.8 | -18.4 | -4.4
Cc1nc2ccccc2c(=O)n1-c1ccccn1 | -1.4 | 9.2 | 35.1* | 2.4 | 3.1
COc1ccccc1-n1c(-c2ccccc2)nc2ccccc2c1=O | 0.1 | -0.9 | 39.8* | -18.5 | -4.1
COc1ccccc1N=Cc1c(O)n(C)c(=O)n(C)c1=O | 0.2 | -0.3 | 34.9* | -14.9 | -3.4
CCn1cc(C(=O)O)c(=O)c2ccc(C)nc21 | 0.5 | 3.8 | 40.7*! | -6.1 | -6.3
CC(=O)C1C(N2CC2)CC2C3CC=C4CC(O)CCC4(C)C3CCC21C (centres undefined) | x | x | x | -8.4 | -3.2
COc1ccc(Cl)cc1NC(=O)CN1C(=O)CN=C(c2ccccc2)c2cc(Cl)ccc21 | 0.7 | -0.5 | x | x | x
Cc1cccc(NC(=O)Cn2cc(C(=O)c3ccccc3)c3ccccc32)c1 | -0.4 | -2.6 | x | x | x
Nc1ccc(N2CCN(Cc3ccccc3Cl)CC2)c(Cl)c1 | 2.6 | -27.1 | 28.2 | -10.7 | -2.8
O=C(Nc1ccc2c(c1)OCCO2)c1cccn(Cc2cccc(F)c2)c1=O | 0.3 | 15.5 | x | x | x
CCOC(=O)c1ccc(NC(=O)c2c(O)[nH]c(=O)[nH]c2=O)cc1 | 53.5* | 0.3 | -1.8 | -6.4 | 0.8
COc1ccc(-n2nnnc2C(CCSC)N2CCC(n3c(=O)[nH]c4ccccc43)CC2)cc1 (centres undefined) | x | x | x | u | 2.7
CC1=C(C)CN2CC(C#N)=C(N)C2C1 (centres undefined) | x | x | x | 3.4 | 0.5
SMILES | D2 ag-1 | D2 PAM-1 | D2 antagonist | D2 PAM-2 | D2 ag-2
Cc1ccsc1C(=O)C1CCCN(Cc2cc(C(C)C)n[nH]2)C1 (centres undefined) | -0.7 | -32.5 | 80.4* | -16.1 | 0.3
Cc1cccc(-c2nn3c(=O)cc(CN4CCN(C(=O)COc5ccc(Cl)cc5)CC4)nc3s2)c1 | -1.0 | -0.8 | x | x | x
CNc1ccc2oc(C[C@H]3O[C@@]4(CC[C@H]3C)O[C@H]([C@H](C)C(=O)c3ccc[nH]3)[C@H](C)C[C@H]4C)nc2c1C(=O)O | 95.6* | -17.7 | 62.5* | -15.7 | -10.7
Oc1ccc(C[C@H]2NCCc3cc(O)c(O)cc32)cc1O | 5.4 | -37.3 | 84.8* | -22.4 | 6.9
COc1ccc2c(c1OC)CN1CCc3cc4c(cc3C1C2)OCO4 (centres undefined) | 0.2 | -22.3 | 86.2* | -23.3 | -0.2
CN1/C(=C\C=Nc2ccccc2)C(C)(C)c2ccccc21 | 0.9 | -1.7 | -3.5 | -8.4 | 3.0
N#Cc1cc2c(nc1SCC(=O)Nc1ccc(Cl)c(C(F)(F)F)c1)C1CCN2CC1 | 0.6 | 18.2 | x | x | x
COC(=O)CC1=C(C(=O)OC)C2(C(=O)Nc3c(C)cccc32)C(C#N)=C(N)O1 (centres undefined) | 0.0 | 2.8 | 5.1 | 69.8* | 11.8
CCOC(=O)c1ccc(N2C(=O)CC(N3CC=C(c4ccc(F)cc4)CC3)C2=O)cc1 (centres undefined) | -1.2 | 1.0 | -9.4 | -1.2 | -0.9
CN1CCN(c2ccc(N)cc2Cl)CC1 | 2.3 | -15.2 | 45.9* | -18.5 | -0.9
Cc1ccccc1-n1c(C)nc2ccccc2c1=O | 0.1 | 30.9* | -6.2 | -1.9 | -2.7
CCCCCCn1c(O)c(C=Nc2ccccc2N2CCOCC2)c(=O)[nH]c1=S | 0.9 | 10.2 | 36.8* | -3.0 | -4.2
COc1ccccc1OCCCn1cc(C(=O)c2ccco2)c2ccccc21 | 1.8 | -0.6 | -10.4 | -6.2 | -3.9
Cc1cc(C)cc(-n2c(=O)[nH]c3ccccc3c2=O)c1 | 0.9 | 2.3 | x | x | x
CN1CC(C(=O)c2ccccc2)C(c2ccccc2)C1 (centres undefined) | 1.5 | -28.8 | 35.1* | -13.9 | 2.8
Cc1ccccc1-c1nc(CN2C(=O)CN=C(c3ccccc3)c3ccccc32)c(C)o1 | 8.6 | -3.2 | x | x | x
COc1ccc(OC)c(CN2CCCC(C(=O)c3sccc3C)C2)c1 (centres undefined) | -0.1 | -25.0 | 51.2* | -26.1 | -3.9
Cc1cccc(N2CCN(Cc3ccc4c(c3)OCO4)CC2)c1C | 0.5 | -27.5 | 66.2* | -24.3 | 0.5
CCc1ccc(-c2nn(Cc3ccccc3)cc2C=O)cc1 | 0.9 | -4.2 | 35.0* | 0.2 | -6.8
Cc1ccc(C(C)C)c(OCC(=O)N2CCN(CCc3ccncc3)CC2)c1 | 0.2 | 4.0 | x | x | x
Cc1ccc(-n2c(/C=C/c3ccccc3)nc3ccccc3c2=O)cc1Cl | -0.2 | 7.1 | x | x | x
COC(=O)C1=C(c2ccc(-c3ccccc3)c(F)c2)C[C@@H]2CC[C@H]1N2C(=O)NC1Cc2ccccc2C1 | 0.7 | -11.1 | 38.4* | -16.2 | -7.6
CN1C[C@H](CNC(=O)OCc2ccccc2)C[C@@H]2c3cccc4c3c(cn4C)C[C@H]21 | 10.8 | -28.2 | 77.7* | -25.6 | 2.7
CCCCn1c(O)c(/C=N/N2CCOCC2)c(=O)[nH]c1=S | -0.5 | -2.1 | 5.8 | -12.8 | -3.5
C[C@]12CCC3C(CC[C@H]4C[C@@H](O)CC[C@]34C)[C@H]1CC[C@H]2O (some centres undefined) | x | x | x | -0.2 | 1.9
CCOc1ccc(NC(=O)c2c(O)[nH]c(=O)[nH]c2=O)cc1 | x | x | x | 10.7 | 1.8
O=C1NCN(c2ccccc2)C12CCN(C(CCc1ccccc1)c1nnnn1C1CCCCC1)CC2 (centres undefined) | x | x | x | -14.1 | -5.3
COc1cc2c(cc1OC)-c1c3c(cc4c1[C@@H](C2)N(C)CC4)OCO3 | 0.0 | -10.9 | 4.3 | -26.4 | 4.5

Screening results from PubChem.
